Source: PubChem (National Center for Advancing Translational Sciences (NCATS))
IL1B secr inh – blocks inflammasome-driven IL-1 beta release; THP-1 LPS/ATP IL-1B secretion, AlphaLISA, 16 h; active compounds read low; activity change, % at 57.5 µM; hit rate 4.7% among 360,000; in the data active = activity change below about -50%; inconclusive = mostly about -30% to -49%; also: % is scaled to controls: 0 for no effect and ±100 for the full control effect
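Secreted IL-1B measured by AlphaLISA bead assay after 16 h compound exposure of THP-1 cells; compounds (final up to 57.5 uM) added 1 h before LPS (250 ng/mL) and ATP (1.25 mM) stimulation; lower signal means less secretion.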
HepG2 tox – counter-screen for TGF-b inhibitors: cytotoxicity in HepG2 cells; HepG2 CAGA-GFP viability, ATP luminescence, 18 h; Potency, µM (titrated, usually from 46.1 µM), without a hit: at the highest dose activity change, negative = cytotoxicity, most hits filed as cytotoxic; hit rate 0.76% among 410,000; AID 588856; also: potency is read from the fitted curve at half-maximal effect
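HepG2 CAGA-GFP cells (1000/well, DMEM with 1% FBS) received compound, then TGF-beta at 500 pg/mL final, and were incubated 18 hours at 37 degrees C. Viability was read by CellTiter-Glo luminescence. Media-only wells were set as complete cell-killing and DMSO as no toxicity.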
S-ASM inh – inhibitors of human secretory acid sphingomyelinase. Potency, µM (doses to about 57.5 µM), for the others: top-dose activity change, negative = inhibition, hits mostly inhibitors. hit rate 0.006% among 340,000. placental ASM, HMU-PC fluorogenic substrate, 60 min; also: potency is read from the fitted curve at half-maximal effect
Target sequence (P17405 47-631 limits assumed): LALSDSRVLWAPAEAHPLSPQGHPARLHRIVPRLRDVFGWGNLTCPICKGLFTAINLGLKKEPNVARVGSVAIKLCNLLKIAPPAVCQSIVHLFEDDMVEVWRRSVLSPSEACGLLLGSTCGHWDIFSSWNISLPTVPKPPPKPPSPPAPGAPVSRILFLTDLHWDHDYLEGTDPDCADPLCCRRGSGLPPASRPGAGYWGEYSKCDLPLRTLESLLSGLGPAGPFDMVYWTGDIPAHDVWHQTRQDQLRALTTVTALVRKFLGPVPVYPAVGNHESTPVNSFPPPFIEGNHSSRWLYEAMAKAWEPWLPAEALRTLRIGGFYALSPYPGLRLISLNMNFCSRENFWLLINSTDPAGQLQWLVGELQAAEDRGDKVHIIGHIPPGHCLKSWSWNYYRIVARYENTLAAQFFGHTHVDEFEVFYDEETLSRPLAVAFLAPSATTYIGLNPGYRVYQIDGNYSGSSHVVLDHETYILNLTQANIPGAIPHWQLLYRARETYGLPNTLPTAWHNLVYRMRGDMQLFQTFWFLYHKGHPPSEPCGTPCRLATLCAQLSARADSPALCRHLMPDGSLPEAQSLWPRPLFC
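Steps: dispense placental human ASM, pin compound, wait 10 min at room temperature, add HMU-PC0 substrate at 9 uM final, incubate 60 min at 37 °C, add stop solution raising pH to 10, read fluorescence.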
TGFb inhibitor – TGF-b pathway inhibition; hit rate 1.2% among 410,000; AID 588855; HepG2 CAGA-GFP TGF-b/SMAD3 reporter, GFP fluorescence, 18 h; TGF-beta stimulated, 500 pg/mL final; Potency, µM (doses to about 46.1 µM), inactives show top-dose activity, negative = inhibition, hits mostly inhibitors; also: potency is read from the fitted curve at half-maximal effect; % is scaled to controls: 0 for no effect and ±100 for the full control effect; nearly all actives have a fitted effect of over 65% in size
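Inhibition was scored as loss of TGF-beta-induced (500 pg/mL final, 18 hours, 37 degrees C) GFP in HEPG2 cells carrying a CAGA-GFP reporter, in DMEM with 1% FBS. Well GFP was summed per cell; Activity was normalised to unstimulated and stimulated DMSO wells, then concentration-response fitting.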
DT40 TDP1 no CPT – qHTS for Inhibitors of human tyrosyl-DNA phosphodiesterase 1 (TDP1): qHTS in cells in absence of CPT; DT40 Tdp1-/- hTDP1 cells, no CPT, ATP luminescence, 48 h; Potency, µM (highest dose often 46.2 µM), inactives show top-dose activity change, negative = growth inhibition, hits mostly inhibitors; hit rate 15% among 420,000; AID 686978, 2013; also: potency is read from the fitted curve at half-maximal effect; % is scaled to controls: 0 for no effect and ±100 for the full control effect; nearly all actives have a fitted effect of over 55% in size
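Camptothecin absent (DMSO only). Human TDP1-complemented DT40 knockout cells, 400 cells/well, 37 °C for minimum 48 hr; ATP measured via CellTiter-Glo, 30 min dark incubation, luminescence.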
DT40 TDP1 CPT – DT40-hTDP1 cell growth loss with CPT; chicken DT40 Tdp1-/-;hTDP1 cells + 20 nM CPT, ATP luminescence, 48 h; Potency, µM (series often up to 46.2 µM), without a hit: at the highest dose activity change, negative = growth inhibition, most hits filed as inhibitors; hit rate 12% among 420,000; also: potency is read from the fitted curve at half-maximal effect; % is scaled to controls: 0 for no effect and ±100 for the full control effect; nearly all actives have a fitted effect of over 55% in size
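Chicken DT40 Tdp1-/- cells stably complemented with human TDP1 were seeded at 400 cells/well in medium containing 20 nM camptothecin, exposed to pin-transferred compounds, and grown at 37 °C for at least 48 hr. Viability was read as ATP luminescence.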
* = called active by the depositor; ? = inconclusive; · = not tested or not shown; ! = a repeat was not active. Sampled rows, rich in hits. Any-hit rate of the full collection: about 19%. Unless noted, calls follow the shape of the dose curve; as a rule, active = well fitted curve in the direction sought with a large enough effect; inconclusive = small, poorly fitted or top-dose-only effect, or another doubt; inactive = no such curve, though single readings can be large; an effect the other way counts as inactive or inconclusive.

SMILES	IL1B secr inh	HepG2 tox	S-ASM inh	TGFb inhibitor	DT40 TDP1 no CPT	DT40 TDP1 CPT
COC(=O)c1c(-c2cccc(C)c2)csc1NC(=O)C1CCCO1 (stereo not given)	-9	7%	-3%	8%	18µM*	?
COC(=O)c1ccccc1NC(=O)Nc1ccc(Cl)cn1	-3	-19%	0%	-2%	-8%	-8%
Cc1ccc(-c2nc(NCCCN(C)C)c3ccccc3n2)cc1	?	-40%	·	-2%	?	-4%
CNS(=O)(=O)c1ccc(NC(=O)c2cc(-c3ccncc3)nc3ccc(Cl)cc23)cc1	0	-1%	-4%	-6%	-12%	-20%
C/C(=N\NC(=S)NCC(C)(C)C)c1cc(F)cc(F)c1O	-110*	-13%	14%	?	15µM*	15µM*
O=C(NC1CCCC1)C(c1ccccn1)N(C(=O)c1csnn1)C1CCCCC1 (stereo not given)	37	-35%	1%	0%	?	21µM*
CCOC(=O)c1c(-c2ccc(C)cc2)csc1NC(=O)c1cc(=O)c2cc(Cl)ccc2o1	·	6%	·	-1%	4.6µM*	2%
COc1ccc(CCNC(=O)CN2C(=O)COc3ccc(S(=O)(=O)N4CCCC4)cc32)c(OC)c1	-29	0%	0%	1%	16µM*!	18µM*!
Cc1ccc(C(=O)NCC(=O)OCC(=O)N2CC(C)OC(C)C2)cc1 (stereo not given)	8	-34%	1%	-5%	6%	-1%
CCCc1ccc(-c2cc(C(=O)NC3=NCCS3)c3ccccc3n2)cc1	-53*	-21%	4%	-10%	?	?
CC1(C)CCCC(C)(C)N1CC(O)COCCOc1ccc(Br)cc1 (stereo not given)	0	-11%	1%	-1%	16µM*	?
O=C(O)c1ccccc1C(=O)NCCc1ccc(Cl)cc1	0	1%	-1%	0%	-17%	-19%
O=C(C1CCN(S(=O)(=O)Cc2ccccc2)CC1)N1CCN(c2ccc(F)cc2)CC1	·	-1%	·	-4%	?	23µM*
C=CCN1C(=O)C(CC(=O)NCC)SC1=Nc1cc(Cl)ccc1Cl (stereo not given)	16	-21%	-3%	16%	?	?
COc1ccc(C2CCCCCN2C(=O)C2CCN(S(=O)(=O)c3cccc(C(C)=O)c3)CC2)cc1 (stereo not given)	-9	-3%	-5%	-8%	?	?
COc1ccc(/C=N/NC(=O)c2cccc([N+](=O)[O-])c2)c2ccccc12	37	-18%	0%	-6%	?	?
CC[C@H](C)[C@@H]1NC(=O)[C@H]([C@@H](C)CC)NC(=O)[C@@H](CC(C)C)NC(=O)[C@H](Cc2ccccc2)NC(=O)[C@H](Cc2ccccc2)NC(=O)[C@@H]2CCCN2C(=O)[C@@H]2CCCN2C(=O)[C@H](C(C)C)NC(=O)[C@H](CC(C)C)NC1=O	-15	-3%	-9%	-8%	8.2µM*	6.5µM*
COC(=O)c1[nH]c2ccccc2c1NC(=O)CN1CCN(c2cccc(OC)c2)C(C)C1 (stereo not given)	-11	-36%	-8%	-3%	18µM*	23µM*
CC1CCN(c2nc(-c3ccc(Br)cc3)nc3ccccc23)CC1	·	-16%	·	?	?	?
COC(=O)Cc1ccc(OC(=O)CCS(=O)(=O)c2ccc(Cl)cc2)cc1	14	-3%	-1%	-4%	17%	-7%
O=C(CSc1ncn[nH]1)N1N=C2/C(=C/c3ccccc3)CCCC2C1c1ccccc1 (stereo not given)	-13	-44%	-15%	?	?	?
COc1ccc(N2CCN(CCCn3c(=S)[nH]c4ccccc4c3=O)CC2)cc1	21	-23%	3%	-17%	?	?
O=C1CC(N2CCN(C3CC(=O)N(CCc4ccccc4)C3=O)CC2)C(=O)N1CCc1ccccc1 (stereo not given)	6	11%	-3%	16%	?	?
CCOC(=O)C1(C)NC(c2ccc(OC)c(OC)c2)C2C(=O)N(c3cccc(C(C)=O)c3)C(=O)C21 (stereo not given)	5	1%	·	-3%	-28%	2%
O=C(Nn1c(C2CCCCC2)nc2ccccc2c1=O)c1ccc(Cl)c([N+](=O)[O-])c1	-224*	-24%	?	?	?	?
SMILES	IL1B secr inh	HepG2 tox	S-ASM inh	TGFb inhibitor	DT40 TDP1 no CPT	DT40 TDP1 CPT
Cc1cnc(C(=O)NC2CC(C)(C)Cc3c2cnn3-c2ccccc2)cn1 (stereo not given)	-5	-10%	4%	-5%	?	?
Cc1cc(C)c(S(=O)(=O)c2ccccc2Cl)c(=O)[nH]1	7	-3%	-1%	3%	19%	2%
CCOc1ccc(C(=O)COC(=O)c2cc([N+](=O)[O-])ccc2N2CCOCC2)cc1	47	-11%	-11%	-10%	?	?
O=C(O)CCc1nn2c3ccccc3n(Cc3ccccc3F)c2nc1=O	13	-10%	4%	1%	?	?
O=C(Nc1ccc(S(=O)(=O)N2CCCC2)cc1)Nc1ccc(F)cc1F	-13	-24%	-2%	-5%	29µM*	?
Cc1cccc(N=C2NN=C(c3c(C)[nH]c4ccccc34)CS2)c1	?	-101%	7%	0%	?	?
Cc1nc(SCC(=O)N2CCCCCC2)c2c(=O)n(C)c(=O)n(CC(C)C)c2n1	-29	-48%	-10%	16µM*	13µM*	?
CCOC(=O)c1ccccc1NC(=O)c1cn(CC(C)C)c(=O)c2cc(OC)c(OC)cc12	·	6%	·	0%	?	-2%
Nc1ncnc2c1ccn2[C@H]1CN(Cc2ccc3c(c2)OCO3)C[C@@H](CO)O1	?	1%	·	-14%	13µM*	?
CC1CN(C(=O)c2ccc(NS(=O)(=O)c3ccc(C(C)(C)C)cc3)cc2)CC(C)O1 (stereo not given)	48	-3%	5%	-4%	9.2µM*	15µM*
C=CC1=C(C)/C(=C/c2[nH]c(Cc3[nH]c(/C=C4\NC(=O)C(C)=C4C=C)c(C)c3CCC(=O)O)c(CCC(=O)O)c2C)NC1=O	·	·	·	·	-14%	-49%
C=CCOC(=O)c1[nH]c2c(c1C)C(=O)CC(c1cc(OC)c(OC)c(OC)c1)C2 (stereo not given)	?	-26%	-2%	-19%	7.3µM*	21µM*
Cc1ccccc1OCCN1C(=O)C(=O)c2cccc(C)c21	-13	2%	-5%	0%	0.92µM*	1.3µM*
CCNc1nc(NCC)n2c(SCC(=O)c3ccc(C(C)C)cc3)nnc2n1	12	1%	-1%	8%	26µM*	23µM*
CCc1ccccc1OCCCOc1ccc(OC)cc1	41	-24%	-4%	?	0%	1%
CCOC(=O)C1=C(CN2CCCCCC2)NC(=O)NC1c1ccc2c(c1)OCO2 (stereo not given)	0	-39%	0%	-7%	?	-25%
Nc1c(C(=O)Nc2ccccc2)sc2nc3c(c(-c4ccco4)c12)CCCC3	-51*	-20%	114%	2%	?	?
